Structures are written as SMILES.

Our source for the composite z-score values is PubChem BioAssay.

This assay can be described thus: probe aNOTCH3 binding on compound microarray – biochemical, small-molecule microarray, 635/667 nm fluorescence, primary screen (AID 1120).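 Note: probe is a biotin-tagged antibody raised against NOTCH3 rather than NOTCH3 protein; score merges spot fluorescence near 667 nm with spot signal to noise.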 To be noted: higher = more signal.
Regarding `Cc1ccccc1C(O)C1C=CC2C(=O)N(C)C(=O)C2N1N(c1ccccc1)c1ccccc1` (stereo not given), the composite z-score was 0.84. On to `COc1ccc([Si](C)(C)[C@@H]2[C@@H](CC(=O)N(CCO)Cc3ccccc3)O[C@]3(C(=O)N(Cc4cccc(N5C(=O)c6cccc7cccc5c67)c4)c4ccccc43)[C@H]2C)cc1`, for which the composite z-score is -0.124. The same measure for `C=C[C@@H](COC(C)=O)N(C(=O)OC(C)(C)C)S(=O)(=O)c1ccc(Br)cc1`: 0.0494; for `C=C(COC)/C(=C/C[C@H](OC(C)=O)c1ccc(OCCO)cc1)c1cc(C(=O)OC)ccc1OC`: 0.0642.

Regarding `Cc1ccc(S[C@]2(C(=O)NCC(F)(F)F)CC(=O)N(Cc3ccccc3C(F)(F)F)[C@@H]2c2ccc(CO)cc2I)cc1`, the composite z-score is -0.3. For the molecule `COC(=O)[C@@]1(Cc2ccc(F)cc2)[C@H]2c3cc(C(=O)N4CCCC4)n(CCc4ccc(O)c(O)c4)c3C[C@H]2CN1C(=O)c1ccccc1`, the composite z-score stood at 1.26. The same measure for `COCCOC(=O)N1C(=O)[C@@]2(c3cc(C#CCC(C(=O)OC)C(=O)OC)ccc31)[C@H](C(=O)N1CCc3cc(OC)c(OC)cc3C1)[C@H]1C(=O)O[C@H](c3ccccc3)[C@H](c3ccccc3)N1[C@@H]2c1ccc(OCCO)cc1`: 0.15; for `COc1ccc(CCN2C(=O)[C@@]3(Cc4ccccc42)c2ccccc2C(=O)N(Cc2ccccc2OC)[C@H]3c2ccc(CO)cc2)cc1`: -0.177; for `CN(C)CCCNC(=O)[C@@]1(c2ccc([N+](=O)[O-])cc2)CC(=O)N(CC23CC4CC(CC(C4)C2)C3)[C@@H]1c1ccc(CO)cc1I`: 0.095.

As to `CCCC[C@@H]1C[C@H]1[C@@H](NC(=O)c1cccs1)c1ccc(C(F)(F)F)cc1`, the composite z-score worked out at 0.0026.
